The results in this text go back to PubChem BioAssay (Tox21).

Where “and” joins values, the source holds several entries; their conditions need not be identical. Identical values can stand only once. Records with an inconclusive call do not appear. Where a call stands in place of a potency, no number is given. More than one record can exist for a structure, and the calls need not agree. Calls of active or inactive are those of the source. Calls come from the whole dose curve; as a rule, active = well fitted curve in the direction sought with a large enough effect in the repeat runs; inconclusive = weak or mixed curves; inactive = no such curve, though single readings can be large; an effect the other way counts as inactive or inconclusive. Residues, ends and D or L forms follow the SMILES beside them.
Note: nearly all actives have a fitted effect of over 50% in size.

Voltage-gated inwardly rectifying potassium channel KCNH2 (Homo sapiens), sequence (Q12809 whole entry, looked up): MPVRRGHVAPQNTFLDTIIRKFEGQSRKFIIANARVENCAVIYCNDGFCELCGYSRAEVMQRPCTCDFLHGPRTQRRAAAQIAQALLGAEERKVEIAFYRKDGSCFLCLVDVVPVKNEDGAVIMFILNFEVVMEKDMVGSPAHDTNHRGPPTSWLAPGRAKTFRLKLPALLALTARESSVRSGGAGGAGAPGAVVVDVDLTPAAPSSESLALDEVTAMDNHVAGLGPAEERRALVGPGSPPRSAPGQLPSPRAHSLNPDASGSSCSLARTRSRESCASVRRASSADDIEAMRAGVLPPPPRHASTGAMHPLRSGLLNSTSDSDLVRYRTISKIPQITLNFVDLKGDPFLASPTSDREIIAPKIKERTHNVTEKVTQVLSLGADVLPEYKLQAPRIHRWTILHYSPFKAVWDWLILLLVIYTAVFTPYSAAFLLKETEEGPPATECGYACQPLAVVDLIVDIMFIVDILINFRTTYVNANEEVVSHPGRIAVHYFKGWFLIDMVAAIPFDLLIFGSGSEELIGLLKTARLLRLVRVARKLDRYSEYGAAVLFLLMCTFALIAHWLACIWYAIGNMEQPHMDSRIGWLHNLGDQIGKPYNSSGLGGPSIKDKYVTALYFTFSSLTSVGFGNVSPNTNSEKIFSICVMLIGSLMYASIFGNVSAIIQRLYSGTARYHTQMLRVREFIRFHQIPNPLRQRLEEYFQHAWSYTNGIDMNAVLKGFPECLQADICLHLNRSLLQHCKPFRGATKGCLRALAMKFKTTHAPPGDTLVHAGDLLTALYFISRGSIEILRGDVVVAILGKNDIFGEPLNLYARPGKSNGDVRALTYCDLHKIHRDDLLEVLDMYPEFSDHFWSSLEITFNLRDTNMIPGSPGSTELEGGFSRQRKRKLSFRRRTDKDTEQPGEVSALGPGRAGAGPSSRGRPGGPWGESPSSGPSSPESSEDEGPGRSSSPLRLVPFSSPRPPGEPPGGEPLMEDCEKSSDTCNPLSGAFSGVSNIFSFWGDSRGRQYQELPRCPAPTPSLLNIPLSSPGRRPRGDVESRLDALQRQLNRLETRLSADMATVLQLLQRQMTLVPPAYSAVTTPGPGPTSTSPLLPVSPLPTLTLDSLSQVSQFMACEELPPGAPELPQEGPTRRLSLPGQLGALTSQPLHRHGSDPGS
Cytochrome P450 3A4 (Homo sapiens), sequence (P08684 whole entry, looked up): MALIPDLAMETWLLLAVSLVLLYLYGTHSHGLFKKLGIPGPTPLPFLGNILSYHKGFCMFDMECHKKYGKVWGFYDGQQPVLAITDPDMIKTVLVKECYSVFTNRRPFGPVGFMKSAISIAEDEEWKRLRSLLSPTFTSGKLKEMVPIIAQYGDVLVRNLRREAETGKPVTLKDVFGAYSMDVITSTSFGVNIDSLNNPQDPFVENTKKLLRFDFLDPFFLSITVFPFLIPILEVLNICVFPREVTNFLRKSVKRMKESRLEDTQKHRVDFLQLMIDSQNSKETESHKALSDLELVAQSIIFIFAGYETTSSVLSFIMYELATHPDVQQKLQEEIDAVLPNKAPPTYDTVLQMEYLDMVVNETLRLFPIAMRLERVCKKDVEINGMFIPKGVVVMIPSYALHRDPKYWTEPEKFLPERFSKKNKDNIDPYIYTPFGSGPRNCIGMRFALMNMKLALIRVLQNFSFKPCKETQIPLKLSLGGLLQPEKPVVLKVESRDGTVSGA

The target of one experiment is Cytochrome P450 1A2 (Homo sapiens) (UniProt P05177). Nature of the experiment: Cytochrome P450 Family 1 Subfamily A Member 2 (CYP1A2) small molecule antagonists: luciferase reporter qHTS assay (AID 1671199). Note: potency is the fitted concentration of half-maximal effect. The settings on record: P450-Glo CYP1A2 enzyme, luciferin luminescence, 1 h; series mostly up to 115 µM. The essentials: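 Enzymatic CYP1A2 assay, human, luminescent: 10 min compound–enzyme–substrate preincubation, 1 h NADPH-dependent turnover, 20 min detection step, room temperature throughout. Reduced light indicates lower CYP1A2 activity.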
Cytochrome P450 1A2 (Homo sapiens), sequence (P05177 whole entry, looked up): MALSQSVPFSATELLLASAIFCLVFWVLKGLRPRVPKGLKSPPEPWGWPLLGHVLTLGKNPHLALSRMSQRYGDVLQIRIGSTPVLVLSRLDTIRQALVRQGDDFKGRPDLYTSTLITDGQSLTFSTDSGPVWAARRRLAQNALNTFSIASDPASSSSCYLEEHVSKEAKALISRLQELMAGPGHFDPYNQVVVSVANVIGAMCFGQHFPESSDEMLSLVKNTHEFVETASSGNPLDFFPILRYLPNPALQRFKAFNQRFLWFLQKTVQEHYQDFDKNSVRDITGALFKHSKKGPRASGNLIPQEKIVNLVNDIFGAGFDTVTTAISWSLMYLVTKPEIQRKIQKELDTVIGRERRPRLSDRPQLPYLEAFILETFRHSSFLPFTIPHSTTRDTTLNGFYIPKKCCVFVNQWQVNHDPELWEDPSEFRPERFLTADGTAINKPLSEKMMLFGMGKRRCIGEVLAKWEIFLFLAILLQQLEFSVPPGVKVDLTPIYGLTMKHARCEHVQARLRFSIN
In general terms: In a reporter assay the amount or activity of a reporter protein is the signal.
With `NC(N)=O`, the Potency result is “inactive”.
Same read-out and setting: for `O=C(c1ccccc1)C(O)c1ccccc1` (centres undefined) the value was 31.4 µM (active) and 12.9 µM (active); for `O=C(O)CCCCC(=O)O`, “inactive”.
Consider `CCCC(O)C(CC)CO` (centres undefined), for which the Potency entry is “inactive”.
As to `COC(=O)[C@H](Cc1ccccc1)NC(=O)[C@@H](N)CC(=O)O` (H-Asp-Phe-OMe), the Potency result is “inactive”.
Consider `O=c1ccc2ccccc2o1`, for which the Potency is 36.3 µM (active) and 31.7 µM (active) and inactive.
With `CC(O)C(=O)O` (centres undefined), the Potency entry was “inactive and 24.5 µM (active)”.
Consider `CC(O)CN(CCN(CC(C)O)CC(C)O)CC(C)O` (centres undefined), for which the Potency result is “inactive”.
Same read-out and setting: for `C[C@]12C=CC(=O)C=C1CC[C@@H]1[C@@H]2[C@@H](O)C[C@@]2(C)[C@H]1CC[C@]2(O)C(=O)CO` the value was “inactive”.
With `CC(C)(Oc1ccc(C2CC2(Cl)Cl)cc1)C(=O)O` (centres undefined), the Potency entry is “inactive”.
In the case of `O=c1cc[nH]c(=S)[nH]1`, the Potency was 71.5 µM (active) and 36.7 µM (active) and 24.5 µM (active).
Take `c1ccc2[nH]ccc2c1`: the Potency is 35 µM (active) and 35.6 µM (active) and 17.4 µM (active).
Take `Cc1cc(=O)[nH]c(=S)[nH]1`: the Potency result is “inactive”.
For `O=C(O)CCC(=O)O`, the Potency result is “inactive”.
The same measure, in the same setting: as for `CC(O)CO` (centres undefined), the entry is “inactive”.
`O=C1CN(/N=C/c2ccc([N+](=O)[O-])o2)C(=O)N1`: the Potency result was “inactive”.
For the molecule `O=C(O)c1cc(N=Nc2ccc(S(=O)(=O)Nc3ccccn3)cc2)ccc1O`, the Potency result is “inactive”.
For the molecule `O=C(O)C(=O)O`, the Potency entry is “inactive”.
Take `Cc1cn([C@H]2C[C@H](N=[N+]=[N-])[C@@H](CO)O2)c(=O)[nH]c1=O`: the Potency entry was “inactive”.
On to `CC1(C)[C@@H]2CC[C@@]1(C)C(=O)C2`, for which the Potency result was “inactive”.
On to `Nc1ccc(C(=O)O)cc1`, for which the Potency entry is “inactive”.
Take `CC(=O)OCC(COC(C)=O)OC(C)=O`: the Potency is 62.5 µM (active) and inactive.
For `Cc1ccccc1C(OCCN(C)C)c1ccccc1` (centres undefined), the Potency entry was “inactive and 31.7 µM (active)”.
Consider `C/C=C/c1ccc(OC)cc1`, for which the Potency entry was “inactive and 17.4 µM (active)”.
As for `CC(C)[C@@H]1CC[C@@H](C)C[C@H]1O`, the Potency result is “inactive”.
For the molecule `CCCC(CCC)C(=O)O`, the Potency was 5.62 µM (active) and inactive.
The same measure, in the same setting: as for `NNC(=O)c1ccncc1`, the figure is 40 µM (active) and 26.5 µM (active) and 27.5 µM (active); as for `CCCCCCCCCCCCCCCC(=O)O`, 39.9 µM (active) and inactive; as for `CCCCC(CC)COC(=O)/C=C/c1ccc(OC)cc1` (centres undefined), 19.9 µM (active) and 12.6 µM (active) and 13.8 µM (active).
In the case of `NC(=O)c1ccccc1O`, the Potency result is “inactive”.

The next experiment addresses Voltage-gated inwardly rectifying potassium channel KCNH2 (Homo sapiens) (UniProt Q12809). Nature of the experiment: Human Ether-a-go-go-Related Gene (hERG) channel small molecule antagonists: fluorescence cell-based qHTS assay (AID 1671200).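 Note: hERG-expressing U2OS cells given a thallium stimulus after FluxOR II dye loading.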 The settings on record: hERG-U2OS cells, FluxOR thallium flux fluorescence; series mostly up to 76.8 µM. Put shortly: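 In this thallium-flux screen, overnight-cultured U2OS cells bearing the channel are dye-loaded in darkness for an hour, rested 10 min at room temperature, and then monitored kinetically at 480/540 nm for two minutes post-stimulus.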
With `NC(N)=O`, the outcome was inactive.
`O=C(O)CCCCC(=O)O`: the molecule was classed as inactive.
As for `CCCC(O)C(CC)CO` (centres undefined), the molecule was classed as inactive.
Take `COC(=O)[C@H](Cc1ccccc1)NC(=O)[C@@H](N)CC(=O)O` (H-Asp-Phe-OMe): the outcome was inactive.
In the case of `O=c1ccc2ccccc2o1`, the outcome was inactive.
In the case of `CC(O)C(=O)O` (centres undefined), the result was inactive.
For `C[C@]12C=CC(=O)C=C1CC[C@@H]1[C@@H]2[C@@H](O)C[C@@]2(C)[C@H]1CC[C@]2(O)C(=O)CO`, the result was inactive.
As to `O=c1cc[nH]c(=S)[nH]1`, the call was inactive.
Consider `c1ccc2[nH]ccc2c1`, for which the molecule was called inactive.
With `Cc1cc(=O)[nH]c(=S)[nH]1`, the outcome was inactive.
Consider `CC(O)CO` (centres undefined), for which the outcome was inactive.
Still for that read-out and setting: as for `CC1(C)[C@@H]2CC[C@@]1(C)C(=O)C2`, the entry is “inactive”; as for `CCCC(CCC)C(=O)O`, “inactive”; as for `CCCCC(CC)COC(=O)/C=C/c1ccc(OC)cc1` (centres undefined), “inactive”.
As for `NC(=O)c1ccccc1O`, the molecule was classed as inactive.

A further experiment has as its target Cytochrome P450 3A4 (Homo sapiens) (UniProt P08684). As to the kind of experiment: Cytochrome P450 Family 3 Subfamily A Member 4 (CYP3A4) small molecule antagonists: luciferase reporter qHTS assay (AID 1671201). Note: potency is the fitted concentration of half-maximal effect. The settings on record: P450-Glo CYP3A4 enzyme, luciferin luminescence, 1 h; series mostly up to 115 µM. The essentials: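 CYP3A4 activity was followed with a P450-Glo proluciferin substrate. Test compounds in DMSO were preincubated 10 min; NADPH regeneration then ran 1 h, and light output was read 20 min after detection reagent.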
Turning to `NC(N)=O`, the Potency result was “inactive”.
Same read-out and setting: for `O=C(c1ccccc1)C(O)c1ccccc1` (centres undefined) the value was “inactive”.
On the same count and under the same terms, as for `O=C(O)CCCCC(=O)O`, the entry is “inactive”; as for `CCCC(O)C(CC)CO` (centres undefined), “inactive”; as for `COC(=O)[C@H](Cc1ccccc1)NC(=O)[C@@H](N)CC(=O)O` (H-Asp-Phe-OMe), “inactive”.
With `CCOc1ccc(NC(=O)CC(C)O)cc1` (centres undefined), the Potency result is “inactive”.
Consider `O=c1ccc2ccccc2o1`, for which the Potency entry was “inactive”.
On to `CC(O)C(=O)O` (centres undefined), for which the Potency entry was “inactive”.
The same measure, in the same setting: for `CC(O)CN(CCN(CC(C)O)CC(C)O)CC(C)O` (centres undefined) the value was “inactive”; for `C[C@]12C=CC(=O)C=C1CC[C@@H]1[C@@H]2[C@@H](O)C[C@@]2(C)[C@H]1CC[C@]2(O)C(=O)CO`, “inactive”.
On the same count and under the same terms, as for `CC(C)(Oc1ccc(C2CC2(Cl)Cl)cc1)C(=O)O` (centres undefined), the entry is “inactive”; as for `O=c1cc[nH]c(=S)[nH]1`, “inactive”; as for `c1ccc2[nH]ccc2c1`, “inactive”.
`Cc1cc(=O)[nH]c(=S)[nH]1`: the Potency entry is “inactive”.
As for `O=C(O)CCC(=O)O`, the Potency entry was “inactive”.
For the molecule `CC(O)CO` (centres undefined), the Potency is 27.2 µM (active) and inactive.
As to `O=C1CN(/N=C/c2ccc([N+](=O)[O-])o2)C(=O)N1`, the Potency entry is “inactive”.
Still for that read-out and setting: for `O=C(O)c1cc(N=Nc2ccc(S(=O)(=O)Nc3ccccn3)cc2)ccc1O` the value was “inactive”; for `O=C(O)C(=O)O`, “inactive”; for `Cc1cn([C@H]2C[C@H](N=[N+]=[N-])[C@@H](CO)O2)c(=O)[nH]c1=O`, “inactive”.
Consider `CC1(C)[C@@H]2CC[C@@]1(C)C(=O)C2`, for which the Potency entry was “inactive”.
For the molecule `Nc1ccc(C(=O)O)cc1`, the Potency entry was “inactive”.
As to `CC(=O)OCC(COC(C)=O)OC(C)=O`, the Potency entry is “inactive”.
The same measure, in the same setting: for `Cc1ccccc1C(OCCN(C)C)c1ccccc1` (centres undefined) the value was “inactive”; for `CC(C)[C@@H]1CC[C@@H](C)C[C@H]1O`, “inactive”; for `CCCC(CCC)C(=O)O`, “inactive”.
`CCCCCCCCCCCCCCCC(=O)O`: the Potency entry is “inactive”.
As for `CCCCC(CC)COC(=O)/C=C/c1ccc(OC)cc1` (centres undefined), the Potency result is “inactive”.
The same measure, in the same setting: for `NC(=O)c1ccccc1O` the value was “inactive”.
